Rows were chosen to be rich in hits. Some 1.8% of all compounds tested hit in one or more screens of this group.
TCR activator: Activators of T cell receptors: qHTS campaign; AID 504894, 2011; primary human leukocytes, anti-CD3, IL-2 HTRF, 48 h; Potency, µM (series often up to 9.22 µM), for inactives: at the highest dose activation of IL-2 secretion, most hits filed as activators; 330,000 tested, under 10 active; further: % of control where 0% means no effect
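Readout: HTRF IL-2, Eu-cryptate/d2 antibody pair, 320nm excitation, 665nm emission. Stimulus: a-CD3 beads, no co-stimulation. Cells: primary human leukocytes. Exposure: 48 hr with compound.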
AT treatment: qHTS Assay for Identifying a Potential Treatment of Ataxia-Telangiectasia | F2112 A-T fibroblasts, KAP-1 phosphorylation AlphaLISA; neocarzinostatin DNA damage 30 min before lysis | Potency, µM (doses to about 57.5 µM), without a hit: at the top dose activation, usual class: activators | 0.19% of 320,000 active | AID 485349, 2010; further: potency means the concentration at half of the fitted maximal effect; % of control where 0% means no effect; nearly all actives have a fitted effect of over 45% in size
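ATM-like activity read as KAP-1 phosphorylation via AlphaLISA donor/acceptor antibody pairs after lysis and 6 hr at 25C. Cells were ATM-null patient fibroblasts (F2112, hTERT), dosed 60 min, then exposed to the DSB inducer NCS for 30 min.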
MBNL1 CUG block: qHTS Assay for Inhibitors of MBNL1-poly(CUG) RNA binding; Muscleblind-like protein 1 (Homo sapiens), Q9NR56; TR-FRET MBNL1-His/biotin-(CUG)12 binding, 665/545 ratio; Potency, µM (doses to about 57.5 µM), inactives show at the top dose activity change, negative = inhibition, hits mostly inhibitors; 0.036% of 280,000 active; AID 2675, 2010; active means well fitted inhibition curve with a large enough effect in the signal ratio, with a control signal flat, not every such curve was filed as active; inconclusive means small, poorly fitted or top-dose-only effect, or effect the other way, or a change in a side signal; inactive means no such curve, though single readings can be large or run the other way; the % refers to the signal ratio; further: potency means the concentration at half of the fitted maximal effect; on the % scale 0 is the no-effect control and ±100 the full control effect
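MBNL1-His + Biotin-(CUG)12, cpd titration 92 nM–58 uM; Tb anti-His Ab 0.055 ng/ul, SA-XL665 5 nM (final); 60 min RT; ratiometric 665/545 nm, Ex 340 nm; normalized to buffer and full-complex controls.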
ClpP mod: qHTS Assay for Activators of ClpP; ATP-dependent Clp protease proteolytic subunit (Bacillus subtilis (strain 168)), P80244; purified B. subtilis ClpP, FRET peptide cleavage, 20 min; Potency, µM (doses to about 57.5 µM), for inactives: top-dose activity change, negative = active; 1.9% of 340,000 active; AID 651965, 2013; active means well fitted falling curve with a large enough effect; inconclusive means small, poorly fitted or top-dose-only effect; inactive means no such curve, though single readings can be large or run the other way; further: potency means the concentration at half of the fitted maximal effect; the source files actives as falling curves though it sought activators and does not explain the sign; nearly all actives have a fitted effect of over 65% in size
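Purified B. subtilis ClpP, 10 microg/mL final in Tris/HCl pH8 with KCl, BSA, glycerol and Tween-20, cleaved an Abz/nitrotyrosine-quenched decapeptide. Fluorescence (ex 320, em 430) was read at 0 and 20 min at room temperature. Delta was normalized to 5.8 microM ADEP and DMSO/no-enzyme controls.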
Glioma ERSR ind: qHTS for Inducers of the Endoplasmic Reticulum Stress Response (ERSR) in Human Glioma: qHTS; Potency, µM, for the others: top-dose activation, hits mostly activators; U87-MG GRP78 promoter luciferase reporter, 16 h; 0.02% of 420,000 active; further: potency means the concentration at half of the fitted maximal effect; series mostly up to about 76 µM; % of control where 0% means no effect; nearly all actives have a fitted effect of over 35% in size
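ERSR induction read as luciferase luminescence (Bright-Glo, 10 min at room temperature) in stably transfected human U87-MG glioma cells exposed to compounds for 16 h, using GRP78 as sensor.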
Mito fusion act: qHTS Assay for Small Molecule Inhibitors of Mitochondrial Division or Activators of Mitochondrial Fusion; 0.23% of 320,000 active; Potency, µM (series often up to 46.1 µM), inactives show top-dose growth rescue (activation), actives largely listed as activators; S. cerevisiae fusion-defective mutant growth rescue, CellTiterGlo 48 h; further: potency means the concentration at half of the fitted maximal effect; % of control where 0% means no effect; nearly all actives have a fitted effect of over 45% in size
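Compounds are tested for their ability to restore growth of mitochondrial fusion-defective yeast strains at non-permissive 37C in YPEG medium over 48 hours. Viability is quantified by luciferase luminescence.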
Numbers without * were called inactive; ? = inconclusive; . = no result shown; [ ] = another dose, or the depositor's remark. Unless noted, the call rests on the fitted dose curve; in most records, active means well fitted curve in the direction sought with a large enough effect; inconclusive means small, poorly fitted or top-dose-only effect, or another doubt; inactive means no such curve, though single readings can be large; an effect the other way counts as inactive or inconclusive.

SMILES	TCR activator	AT treatment	MBNL1 CUG block	ClpP mod	Glioma ERSR ind	Mito fusion act
O=C(CN1C(=O)C(=O)N(Cc2ccco2)C1=O)c1c[nH]c2ccccc12	9.5%	-3.5%	-20.4%	-3.4%	-4.4%	-1.8%
O=C(O)CCC(=O)N1CCN(c2nc(-c3ccccc3)c3ccccc3n2)CC1	-3.6%	13.3%	14.9%	-7.9%	0.8%	-10.4%
C#Cc1cccc(C(=O)NCc2nc(-c3ccccc3NC(C)=O)oc2C)c1	.	.	.	.	-2.6%	.
Cc1cc(=O)oc2cc(OC(C)C(=O)NC3CCCC3)ccc12 (stereo unspecified)	-4.1%	-6.4%	-7.3%	.	10.4%	-2.3%
C[C@@H](C1=C(CCN(C)C)Cc2ccccc21)c1ccccn1	.	.	.	.	-3.4%	.
COc1cc2cncnc2cc1OCCCCC(N)=O	.	.	.	-24.4%	.	.
Cc1ccc(CNC(=O)CCCc2cn(C)c3ccccc23)cc1	-1.5%	2.9%	1.3%	28.2µM*	-4.1%	-17.6%
Cc1cc(C)c(OCC(=O)Nc2cccc(NC(=O)c3ccco3)c2)c(Br)c1	2.5%	-1.7%	-5.6%	-23.7%	-0.6%	2.1%
O=C(c1cc(-c2cccs2)nc2ccccc12)N1CCN(S(=O)(=O)c2cccc(F)c2)CC1	0.4%	-0.1%	10.5%	28.2µM*	2.1%	12.4%
O=C(NNC(=O)c1ccccc1Cl)c1cc2cc(OC(F)(F)F)ccc2[nH]1	3.4%	-4.9%	.	15.8µM*	-3.5%	-0.6%
COc1ccc(S(=O)(=O)c2c(N)n(Cc3ccco3)c3nc4ccccc4nc23)cc1	-5.3%	23.7%	9.4%	15.8µM*	-8.3%	6.8%
CC1CCCCN1C(=O)c1cnn2c1NC(=C1CC1)C=C2C(F)F (stereo unspecified)	.	.	.	-12.6%	.	.
CC12CCC(C(=O)NNc3ccc([N+](=O)[O-])cc3)(OC1=O)C2(C)C (stereo unspecified)	-2.3%	10µM*	?	.	3.5%	-12.6%
Cc1nc(CNC(=O)CC2C(=O)NCCN2Cc2ccc(F)cc2)cs1 (stereo unspecified)	-2.1%	3.7%	6.5%	-0.5%	0.9%	0.4%
CCOC(=O)C1=C(C)NC(C)=C(C(=O)OCC)C1C(=O)O	0.8%	-8.8%	-4.7%	0.4%	-4.8%	-1.0%
COC(=O)Cn1c(=NC(=O)c2ccc(OC)cc2)sc2cc(OC)ccc21	10.0%[46.1 µM]	8.9%	-2.9%	25.1µM*	-2.4%	-3.9%
CCOC(=O)N1CCN(C(=O)c2ccc(-c3ccccc3OC)nc2N2CCC(N3CCCC(CO)C3)CC2)CC1 (stereo unspecified)	.	.	.	.	-4.8%	.
O=C(/C=C/c1cc2c(cc1Br)OCO2)NCc1ccc(F)cc1	-0.1%	-1.1%	-7.9%	?	-4.2%	-8.1%
CCCc1cc(N2CCN(C(=O)c3ccco3)CC2)n2c(nc3ccccc32)c1C#N	2.5%	12.2%	?	35.5µM*	-2.2%	1.6%
Cc1nc2ccccc2nc1CN1CCOc2ccc(C3(O)CCN(c4ccccc4F)CC3)cc2C1	.	.	.	.	-5.6%	.
CC1(C)OC(=O)C2(Cc3cc([N+](=O)[O-])ccc3N3CCCCCC32)C(=O)O1 (stereo unspecified)	.	.	.	-4.6%	-3.4%	.
Nc1ccc2c(c1)C(=O)N(CCCC(=O)O)C2=O	-0.9%	4.1%	?	0.1%	-5.5%	-3.9%
CCOc1ccc2nc(C)cc(C(=O)O)c2c1	3.6%	3.3%	15.0%	3.16µM*	-3.4%	3.6%
CCN(CC)CCNC(=O)c1ccc2c(c1)NC(=O)C(CS(=O)(=O)Cc1cccc(Br)c1)N2 (stereo unspecified)	.	.	.	7.94µM*	-3.1%	.
COc1ccc(NC(=O)C(=O)NCC(=O)Nc2cc(OC)ccc2OC)cc1	-0.6%	-2.6%	-5.4%	10µM*	-5.9%	-1.0%
SMILES	TCR activator	AT treatment	MBNL1 CUG block	ClpP mod	Glioma ERSR ind	Mito fusion act
Cc1nc2c(C(=O)NC(C)c3ccccc3)cnn2c(C)c1Cc1ccccc1 (stereo unspecified)	.	.	.	31.6µM*	6.3%	.
Cc1ccc(C)c(S(=O)(=O)NC(C)C(=O)Nc2ccc(-c3nc4ccccc4s3)cc2)c1 (stereo unspecified)	-7.7%	-1.7%	-10.9%	31.6µM*	2.8%	0.3%
Cc1cc(C)nc(SCC(=O)Nc2ccc3c(c2)OCO3)n1	2.3%	10.7%	-6.9%	-0.1%	10.5%	-2.2%
O=C(Cn1ncc2c3ccccc3n(Cc3ccccc3)c2c1=O)N1CCN(c2ncccn2)CC1	-1.5%	8.6%	-1.6%	31.6µM*	2.3%	19.1%
CCN1CCN(c2nc(NCCO)c3ccccc3n2)CC1	.	8.3%	-5.5%	3.8%	-2.9%	3.9%
COc1ccccc1N1CCN(C(c2ccccn2)c2nnnn2C2CCCCC2)CC1 (stereo unspecified)	-3.3%	-8.4%	-3.0%	-3.4%	-3.5%	9.9%
CCCCCC1CCC(c2ccc(C(N)=O)cc2)CC1 (stereo unspecified)	2.8%	-4.0%	-0.1%	-2.8%	-3.0%	-1.2%
COc1cc2c(cc1OC)CN(C(=O)/C=C/c1cc(OC)c(OC)c(OC)c1)CC2	2.7%	3.16µM*	?	6.6%	-0.1%	32.0%
O=C(CSc1nnc(CNC(=O)c2ccccc2)o1)NCc1ccccc1Cl	-3.8%	5.7%	2.9%	31.6µM*	2.0%	-10.6%
Cc1cccc(CSCCNC(=S)Nc2ccccc2)c1	-13.4%[46.1 µM]	1.1%	-5.8%	25.1µM*	-2.3%	15.8%
COc1ccc2sc(-c3ccc(SC)cc3)c(C#CC(C)(C)O)c2c1	5.7%	?	.	4.4%	-2.9%	4.6%
O=C(CCC(=O)Nc1nnc(C2CCCCC2)s1)NCc1ccc(F)cc1	-7.2%	2.2%	-1.8%	.	-3.8%	-1.5%
COc1ccc(CC2S/C(=N/N=C/c3ccc(O)cc3)NC2=O)cc1 (stereo unspecified)	2.2%	-4.3%	-7.4%	.	0.0%	3.0%
Cc1cccc(-c2cnc(C)nc2C2CCCN(C(=O)c3cccc(Cn4cccn4)c3)C2)c1 (stereo unspecified)	.	.	.	.	-0.1%	.
CC(=O)c1sc2nc(-c3ccc(C)cc3)c3c(c2c1N)CCCC3	4.4%[46.1 µM]	?	9.6%	-29.0%	-4.2%	15.8µM*
Nc1nc(Cl)nc2c1ncn2[C@@H]1O[C@H](COP(=O)(O)OP(=O)(O)OP(=O)(O)O)[C@@H](O)[C@H]1O	.	.	.	.	-3.6%	-48.8%
